# According to article PMC7862700, “An all-to-all approach to the identification of sequence-specific readers for epigenetic DNA modifications on cytosine”:
# Experiments:
# Assay in all cases: DAPPL (digital affinity profiling via proximity ligation, sequencing); 10 mM Tris-HCl pH 7.5, 50 mM NaCl, 1 mM DTT, 4% glycerol, room temperature, 30 min; GST-TFs on glutathione beads, 16-mer random dsDNA library, 0.1% formaldehyde crosslink after washing; high values mean tight binding
# Settings in all cases: protein: recombinant; tags: N-terminal GST; dsDNA, one strand shown
# [1] = molecular target: T1, ELK1 (Homo sapiens, UniProt P19419 1-428)
# T1 sequence: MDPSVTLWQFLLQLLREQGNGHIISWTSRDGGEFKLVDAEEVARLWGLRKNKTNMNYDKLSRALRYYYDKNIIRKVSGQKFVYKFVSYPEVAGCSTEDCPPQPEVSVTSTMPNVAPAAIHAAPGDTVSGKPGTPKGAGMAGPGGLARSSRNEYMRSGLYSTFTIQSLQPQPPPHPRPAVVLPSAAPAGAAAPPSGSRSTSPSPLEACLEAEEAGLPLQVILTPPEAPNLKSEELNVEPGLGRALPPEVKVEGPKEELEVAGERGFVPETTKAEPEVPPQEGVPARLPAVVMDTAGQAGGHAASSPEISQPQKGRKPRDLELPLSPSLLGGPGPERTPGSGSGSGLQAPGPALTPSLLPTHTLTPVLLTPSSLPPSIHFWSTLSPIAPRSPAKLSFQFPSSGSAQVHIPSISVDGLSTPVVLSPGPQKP
# How it was run: (§1)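 Beads coated with glutathione captured GST-fused human transcription factors that had been expressed in yeast, and the factors were then given DNA barcodes and pooled with a tag-only sample. The pools were incubated with 200 nmole of a random double-stranded 16-mer DNA library in Tris/NaCl/DTT/glycerol buffer for 30 min at room temperature, washed, crosslinked with 0.1% formaldehyde and proximity-ligated with BsaI/T4 ligase at 37 °C for 1 h. PCR amplification and Illumina NextSeq500 sequencing came last. Binding signal is each hexamer's read frequency for a factor divided by its frequency for the tag-only sample.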
# [2] = molecular target: T2, GABPA (Homo sapiens, UniProt Q06546 1-454)
# T2 sequence: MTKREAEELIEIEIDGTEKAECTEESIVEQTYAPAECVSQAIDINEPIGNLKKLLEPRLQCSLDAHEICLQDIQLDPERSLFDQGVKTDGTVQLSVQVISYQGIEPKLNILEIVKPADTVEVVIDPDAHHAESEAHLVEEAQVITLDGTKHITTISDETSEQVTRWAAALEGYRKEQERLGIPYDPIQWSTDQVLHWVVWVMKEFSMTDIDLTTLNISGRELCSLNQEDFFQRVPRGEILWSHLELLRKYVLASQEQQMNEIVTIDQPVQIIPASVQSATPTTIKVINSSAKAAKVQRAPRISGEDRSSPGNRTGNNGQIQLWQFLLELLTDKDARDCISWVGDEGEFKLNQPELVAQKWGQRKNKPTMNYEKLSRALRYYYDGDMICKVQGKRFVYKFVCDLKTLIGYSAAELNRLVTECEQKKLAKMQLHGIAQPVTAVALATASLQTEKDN
# How it was run: as §1
# [3] = molecular target: T3, ERG (Homo sapiens, UniProt P11308 1-479)
# T3 sequence: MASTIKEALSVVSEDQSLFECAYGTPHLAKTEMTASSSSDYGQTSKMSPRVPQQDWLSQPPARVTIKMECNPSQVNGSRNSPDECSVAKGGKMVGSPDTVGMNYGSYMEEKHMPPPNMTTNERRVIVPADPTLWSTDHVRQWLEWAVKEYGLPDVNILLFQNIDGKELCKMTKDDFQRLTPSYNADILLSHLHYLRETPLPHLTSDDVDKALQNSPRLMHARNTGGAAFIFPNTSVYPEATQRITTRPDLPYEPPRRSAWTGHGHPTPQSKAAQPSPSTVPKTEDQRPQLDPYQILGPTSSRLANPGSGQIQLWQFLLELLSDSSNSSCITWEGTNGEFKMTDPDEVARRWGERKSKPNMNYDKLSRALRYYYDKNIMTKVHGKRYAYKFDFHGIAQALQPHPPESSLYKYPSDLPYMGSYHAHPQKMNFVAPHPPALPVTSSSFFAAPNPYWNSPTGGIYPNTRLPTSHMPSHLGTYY
# How it was run: as §1
# [4] = molecular target: ELF1 (Homo sapiens, UniProt P32519 1-619)
# Sequence of ELF1 (P32519 whole entry): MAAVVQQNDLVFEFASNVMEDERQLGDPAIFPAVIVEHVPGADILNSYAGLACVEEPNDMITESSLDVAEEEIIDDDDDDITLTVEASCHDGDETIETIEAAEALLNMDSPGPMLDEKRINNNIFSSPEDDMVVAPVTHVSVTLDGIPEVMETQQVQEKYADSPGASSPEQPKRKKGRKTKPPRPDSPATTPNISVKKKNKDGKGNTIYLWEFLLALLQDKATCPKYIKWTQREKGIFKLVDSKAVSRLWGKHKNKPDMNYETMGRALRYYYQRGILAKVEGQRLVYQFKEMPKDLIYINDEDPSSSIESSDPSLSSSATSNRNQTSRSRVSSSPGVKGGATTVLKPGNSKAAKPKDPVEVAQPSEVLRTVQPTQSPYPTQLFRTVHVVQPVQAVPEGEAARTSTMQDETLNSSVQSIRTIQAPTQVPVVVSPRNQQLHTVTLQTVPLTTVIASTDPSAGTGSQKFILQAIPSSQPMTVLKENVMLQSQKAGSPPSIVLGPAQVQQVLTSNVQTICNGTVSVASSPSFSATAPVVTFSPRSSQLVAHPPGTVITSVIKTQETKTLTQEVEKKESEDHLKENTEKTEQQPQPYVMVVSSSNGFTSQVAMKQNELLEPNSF
# How it was run: as §1
# [5] = molecular target: T4, EHF (Homo sapiens, UniProt Q9NZC4 1-300)
# T4 sequence: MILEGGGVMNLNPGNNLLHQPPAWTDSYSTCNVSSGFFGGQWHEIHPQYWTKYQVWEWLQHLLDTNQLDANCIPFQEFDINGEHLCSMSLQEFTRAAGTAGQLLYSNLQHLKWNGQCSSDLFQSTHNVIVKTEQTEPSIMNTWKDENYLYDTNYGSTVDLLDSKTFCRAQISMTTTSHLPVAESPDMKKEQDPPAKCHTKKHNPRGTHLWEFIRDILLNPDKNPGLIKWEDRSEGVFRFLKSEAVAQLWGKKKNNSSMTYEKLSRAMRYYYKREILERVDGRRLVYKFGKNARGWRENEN
# How it was run: as §1
# [6] = molecular target: SPIB (Homo sapiens, UniProt Q01892 1-262)
# Sequence of SPIB (Q01892 whole entry): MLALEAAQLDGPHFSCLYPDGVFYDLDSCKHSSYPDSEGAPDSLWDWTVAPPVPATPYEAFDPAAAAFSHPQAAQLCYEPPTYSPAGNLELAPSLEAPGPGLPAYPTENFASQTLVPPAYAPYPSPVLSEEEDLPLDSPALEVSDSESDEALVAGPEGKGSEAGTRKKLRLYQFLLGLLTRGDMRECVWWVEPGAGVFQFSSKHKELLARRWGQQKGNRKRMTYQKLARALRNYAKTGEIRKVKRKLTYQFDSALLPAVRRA
# How it was run: as §1
# [7] = molecular target: T5, ELK3 (Homo sapiens, UniProt P41970 1-407)
# T5 sequence: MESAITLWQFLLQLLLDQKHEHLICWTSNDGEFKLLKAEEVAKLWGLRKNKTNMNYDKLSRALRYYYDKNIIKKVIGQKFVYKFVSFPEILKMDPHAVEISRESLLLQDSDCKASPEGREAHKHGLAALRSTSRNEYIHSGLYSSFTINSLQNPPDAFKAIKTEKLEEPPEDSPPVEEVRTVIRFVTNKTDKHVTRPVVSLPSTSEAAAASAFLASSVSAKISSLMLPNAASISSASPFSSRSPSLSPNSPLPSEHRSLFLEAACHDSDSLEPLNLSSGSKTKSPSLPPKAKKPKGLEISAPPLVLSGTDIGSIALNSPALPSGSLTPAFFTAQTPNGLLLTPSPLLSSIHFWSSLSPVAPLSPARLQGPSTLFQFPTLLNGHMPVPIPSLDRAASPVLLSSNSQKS
# How it was run: as §1
# [8] = molecular target: T6, SPIC (Homo sapiens, UniProt Q8N5J4 1-248)
# T6 sequence: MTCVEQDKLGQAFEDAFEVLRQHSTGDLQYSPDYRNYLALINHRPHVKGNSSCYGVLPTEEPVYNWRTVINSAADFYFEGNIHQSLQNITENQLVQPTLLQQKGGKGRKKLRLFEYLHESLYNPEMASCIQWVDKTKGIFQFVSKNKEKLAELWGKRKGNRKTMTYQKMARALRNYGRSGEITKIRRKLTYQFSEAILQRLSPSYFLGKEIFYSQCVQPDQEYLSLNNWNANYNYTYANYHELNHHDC
# How it was run: as §1
# [9] = molecular target: ELF4 (Homo sapiens, UniProt Q99607 1-663)
# Sequence of ELF4 (Q99607 whole entry): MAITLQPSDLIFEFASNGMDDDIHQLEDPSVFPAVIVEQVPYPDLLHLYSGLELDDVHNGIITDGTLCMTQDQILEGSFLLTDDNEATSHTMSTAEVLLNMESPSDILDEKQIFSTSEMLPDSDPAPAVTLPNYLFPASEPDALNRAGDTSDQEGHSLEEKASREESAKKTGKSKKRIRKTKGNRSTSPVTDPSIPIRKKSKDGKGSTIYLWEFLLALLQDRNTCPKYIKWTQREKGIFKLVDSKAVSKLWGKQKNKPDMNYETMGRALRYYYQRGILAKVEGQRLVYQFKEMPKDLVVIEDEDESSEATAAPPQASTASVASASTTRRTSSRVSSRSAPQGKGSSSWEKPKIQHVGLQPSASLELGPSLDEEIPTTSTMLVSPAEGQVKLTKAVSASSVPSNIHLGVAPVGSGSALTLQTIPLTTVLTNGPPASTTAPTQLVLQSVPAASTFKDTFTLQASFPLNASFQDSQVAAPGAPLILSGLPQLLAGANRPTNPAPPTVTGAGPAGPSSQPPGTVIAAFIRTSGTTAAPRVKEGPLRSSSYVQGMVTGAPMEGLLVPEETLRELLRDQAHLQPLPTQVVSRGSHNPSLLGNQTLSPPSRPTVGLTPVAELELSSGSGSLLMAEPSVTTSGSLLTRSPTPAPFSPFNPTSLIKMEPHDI
# How it was run: as §1
# [10] = molecular target: T7, ELK4 (Homo sapiens, UniProt P28324-2 1-405)
# T7 sequence: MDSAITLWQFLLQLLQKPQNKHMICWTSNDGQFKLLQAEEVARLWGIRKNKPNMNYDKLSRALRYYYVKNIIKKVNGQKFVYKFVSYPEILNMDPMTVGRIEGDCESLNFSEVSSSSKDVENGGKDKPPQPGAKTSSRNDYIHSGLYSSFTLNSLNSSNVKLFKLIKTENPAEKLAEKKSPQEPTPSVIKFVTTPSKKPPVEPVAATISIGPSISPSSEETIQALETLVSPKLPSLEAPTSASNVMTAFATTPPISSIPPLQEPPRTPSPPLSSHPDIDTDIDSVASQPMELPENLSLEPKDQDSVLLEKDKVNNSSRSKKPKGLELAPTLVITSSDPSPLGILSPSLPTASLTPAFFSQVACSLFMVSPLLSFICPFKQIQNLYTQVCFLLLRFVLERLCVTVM
# How it was run: as §1
# [11] = molecular target: T8, ELF3 (Homo sapiens, UniProt P78545 1-371)
# T8 sequence: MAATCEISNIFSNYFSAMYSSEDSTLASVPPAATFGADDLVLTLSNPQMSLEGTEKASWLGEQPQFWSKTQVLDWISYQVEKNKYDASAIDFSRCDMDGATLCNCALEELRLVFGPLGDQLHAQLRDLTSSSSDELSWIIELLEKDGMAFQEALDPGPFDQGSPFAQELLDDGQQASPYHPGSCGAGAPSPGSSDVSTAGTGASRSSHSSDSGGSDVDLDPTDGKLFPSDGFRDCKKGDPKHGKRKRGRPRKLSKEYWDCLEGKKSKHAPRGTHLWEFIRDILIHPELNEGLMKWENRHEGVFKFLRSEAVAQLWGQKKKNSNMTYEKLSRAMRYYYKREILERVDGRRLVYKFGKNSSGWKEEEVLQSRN
# How it was run: as §1
# [12] = molecular target: ETV1 (Homo sapiens, UniProt P50549 1-477)
# Sequence of ETV1 (P50549 whole entry): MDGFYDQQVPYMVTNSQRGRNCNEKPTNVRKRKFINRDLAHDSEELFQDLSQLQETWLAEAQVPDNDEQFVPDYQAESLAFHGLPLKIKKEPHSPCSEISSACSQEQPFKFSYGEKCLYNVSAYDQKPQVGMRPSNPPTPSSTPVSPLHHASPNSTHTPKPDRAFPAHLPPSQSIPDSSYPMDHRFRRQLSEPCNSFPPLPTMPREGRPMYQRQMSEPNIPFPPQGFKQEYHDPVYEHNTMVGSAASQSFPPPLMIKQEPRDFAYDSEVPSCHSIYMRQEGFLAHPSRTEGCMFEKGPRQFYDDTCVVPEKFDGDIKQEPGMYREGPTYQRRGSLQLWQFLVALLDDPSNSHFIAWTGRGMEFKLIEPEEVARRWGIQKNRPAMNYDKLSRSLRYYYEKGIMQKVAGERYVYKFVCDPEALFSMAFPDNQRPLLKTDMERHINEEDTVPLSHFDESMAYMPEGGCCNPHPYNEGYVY
# How it was run: as §1
# [13] = molecular target: T9, ERF (Homo sapiens, UniProt P50548 1-548)
# T9 sequence: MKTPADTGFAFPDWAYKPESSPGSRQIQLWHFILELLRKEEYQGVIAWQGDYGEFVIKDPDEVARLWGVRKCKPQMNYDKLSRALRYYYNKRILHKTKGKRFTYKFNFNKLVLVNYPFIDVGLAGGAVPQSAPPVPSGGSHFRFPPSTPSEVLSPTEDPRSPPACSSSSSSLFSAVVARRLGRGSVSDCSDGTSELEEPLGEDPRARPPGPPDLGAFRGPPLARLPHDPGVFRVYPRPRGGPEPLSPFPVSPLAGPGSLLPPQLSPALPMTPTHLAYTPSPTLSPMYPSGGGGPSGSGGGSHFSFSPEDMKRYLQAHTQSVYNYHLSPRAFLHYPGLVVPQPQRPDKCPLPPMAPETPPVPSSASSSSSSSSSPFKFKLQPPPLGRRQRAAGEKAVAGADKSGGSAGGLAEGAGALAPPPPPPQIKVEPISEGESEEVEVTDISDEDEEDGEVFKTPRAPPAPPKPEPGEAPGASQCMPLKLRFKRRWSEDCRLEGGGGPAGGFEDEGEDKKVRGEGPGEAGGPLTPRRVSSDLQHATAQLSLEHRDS
# How it was run: as §1
# [14] = molecular target: T10, ETV3L (Homo sapiens, UniProt Q6ZN32 1-361)
# T10 sequence: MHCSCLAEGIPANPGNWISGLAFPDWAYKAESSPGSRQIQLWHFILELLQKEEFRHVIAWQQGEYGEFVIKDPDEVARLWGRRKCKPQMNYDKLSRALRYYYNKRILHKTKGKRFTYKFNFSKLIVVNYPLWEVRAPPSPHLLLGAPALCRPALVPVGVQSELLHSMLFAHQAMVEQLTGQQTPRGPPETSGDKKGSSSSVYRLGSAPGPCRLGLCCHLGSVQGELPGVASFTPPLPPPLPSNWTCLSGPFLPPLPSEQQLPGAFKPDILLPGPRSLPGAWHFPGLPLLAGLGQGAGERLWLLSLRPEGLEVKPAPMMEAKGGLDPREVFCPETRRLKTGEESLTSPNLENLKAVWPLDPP
# How it was run: as §1
# [15] = molecular target: T11, ETS2 (Homo sapiens, UniProt P15036 1-469)
# T11 sequence: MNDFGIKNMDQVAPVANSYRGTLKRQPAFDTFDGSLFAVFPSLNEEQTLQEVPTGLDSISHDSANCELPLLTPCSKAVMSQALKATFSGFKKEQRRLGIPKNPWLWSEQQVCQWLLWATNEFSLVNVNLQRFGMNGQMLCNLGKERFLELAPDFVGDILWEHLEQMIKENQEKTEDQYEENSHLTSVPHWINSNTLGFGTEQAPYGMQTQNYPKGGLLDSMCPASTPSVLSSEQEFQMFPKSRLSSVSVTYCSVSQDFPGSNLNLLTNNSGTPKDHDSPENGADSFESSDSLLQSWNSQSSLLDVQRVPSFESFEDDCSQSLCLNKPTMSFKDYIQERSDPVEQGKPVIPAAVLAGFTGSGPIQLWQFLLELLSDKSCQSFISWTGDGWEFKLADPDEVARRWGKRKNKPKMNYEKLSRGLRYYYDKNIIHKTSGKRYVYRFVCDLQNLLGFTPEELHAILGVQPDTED
# How it was run: as §1
# [16] = molecular target: T12, ETV7 (Homo sapiens, UniProt Q9Y603 1-341)
# T12 sequence: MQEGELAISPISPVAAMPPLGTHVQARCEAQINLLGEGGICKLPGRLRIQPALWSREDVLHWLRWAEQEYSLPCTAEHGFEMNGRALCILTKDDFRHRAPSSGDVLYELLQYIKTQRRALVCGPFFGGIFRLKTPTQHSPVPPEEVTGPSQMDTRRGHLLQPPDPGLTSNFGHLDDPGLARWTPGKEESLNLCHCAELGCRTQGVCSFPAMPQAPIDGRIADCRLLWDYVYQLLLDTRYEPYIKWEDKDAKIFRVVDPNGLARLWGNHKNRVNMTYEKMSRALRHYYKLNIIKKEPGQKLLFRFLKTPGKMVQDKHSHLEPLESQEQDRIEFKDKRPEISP
# How it was run: as §1
# [17] = molecular target: T13, ETV3 (Homo sapiens, UniProt P41162-2 1-143)
# T13 sequence: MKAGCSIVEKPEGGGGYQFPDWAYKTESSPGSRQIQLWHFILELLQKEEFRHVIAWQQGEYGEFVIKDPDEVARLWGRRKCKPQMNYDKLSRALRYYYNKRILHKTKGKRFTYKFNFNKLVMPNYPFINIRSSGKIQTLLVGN
# How it was run: as §1
# [18] = molecular target: ETV6 (Homo sapiens, UniProt P41212 1-452)
# Sequence of ETV6 (P41212 whole entry): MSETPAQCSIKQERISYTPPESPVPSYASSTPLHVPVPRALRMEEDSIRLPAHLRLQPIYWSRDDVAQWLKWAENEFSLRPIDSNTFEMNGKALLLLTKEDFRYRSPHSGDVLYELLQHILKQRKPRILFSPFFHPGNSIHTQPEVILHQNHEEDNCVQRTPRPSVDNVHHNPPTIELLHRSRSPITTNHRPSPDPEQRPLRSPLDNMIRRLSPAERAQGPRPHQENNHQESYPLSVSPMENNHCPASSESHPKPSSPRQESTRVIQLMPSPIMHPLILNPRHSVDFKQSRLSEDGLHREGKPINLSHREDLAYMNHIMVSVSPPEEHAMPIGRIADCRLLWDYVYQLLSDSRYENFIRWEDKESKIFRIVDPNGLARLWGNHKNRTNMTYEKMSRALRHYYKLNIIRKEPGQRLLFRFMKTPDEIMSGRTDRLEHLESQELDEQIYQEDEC
# How it was run: as §1
sequence,measurement,setting,value
TACAGC,binding signal,[1],"1.01 fold enrichment (6-mer frequency, TF over GST control)"
same,binding signal,[2],"1.07 fold enrichment (6-mer frequency, TF over GST control)"
same,binding signal,[3],"1.06 fold enrichment (6-mer frequency, TF over GST control)"
same,binding signal,[4],"1.13 fold enrichment (6-mer frequency, TF over GST control)"
same,binding signal,[5],"1.06 fold enrichment (6-mer frequency, TF over GST control)"
same,binding signal,[6],"1.04 fold enrichment (6-mer frequency, TF over GST control)"
same,binding signal,[7],"1.06 fold enrichment (6-mer frequency, TF over GST control)"
same,binding signal,[8],"1.02 fold enrichment (6-mer frequency, TF over GST control)"
same,binding signal,[9],"1.13 fold enrichment (6-mer frequency, TF over GST control)"
same,binding signal,[10],"1.02 fold enrichment (6-mer frequency, TF over GST control)"
same,binding signal,[11],"1.16 fold enrichment (6-mer frequency, TF over GST control)"
same,binding signal,[12],"1.03 fold enrichment (6-mer frequency, TF over GST control)"
same,binding signal,[13],"1.16 fold enrichment (6-mer frequency, TF over GST control)"
same,binding signal,[14],"1.08 fold enrichment (6-mer frequency, TF over GST control)"
same,binding signal,[15],"1.1 fold enrichment (6-mer frequency, TF over GST control)"
same,binding signal,[16],"1.09 fold enrichment (6-mer frequency, TF over GST control)"
same,binding signal,[17],"1.02 fold enrichment (6-mer frequency, TF over GST control)"
same,binding signal,[18],"1.1 fold enrichment (6-mer frequency, TF over GST control)"
